Assay outcomes as filed in PubChem BioAssay.
HPGD block: inhibitors of human 15-hydroxyprostaglandin dehydrogenase (HPGD). P15428. purified HPGD, NADH fluorescence kinetic, PGE2 substrate. Potency, µM, inactives show at the highest dose activity change, negative = inhibition, actives largely listed as inhibitors. 150,000 compounds, 4.3% hits. AID 894; also: potency is read from the fitted curve at half-maximal effect
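NADH formation kinetics: reaction with 30 uM PGE2 and 1 mM NAD+ (final), 20 nM enzyme, Tris-HCl pH 8 with Tween 20, after 15 min compound preincubation at room temperature. Fluorescence change, last versus first of five reads.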
ALDH1A1 block: blocks purified human ALDH1A1 activity; P00352; Purified ALDH1A1, NADH fluorescence, propionaldehyde substrate; Potency, µM (highest dose often 75.3 µM), inactives show at the top dose activity, negative = inhibition, actives largely listed as inhibitors; 220,000 compounds, 7.3% hits; AID 1030;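 also: potency is read from the fitted curve at half-maximal effect; plate controls were no enzyme wells and a reference inhibitor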
Target sequence (P00352 whole entry, looked up): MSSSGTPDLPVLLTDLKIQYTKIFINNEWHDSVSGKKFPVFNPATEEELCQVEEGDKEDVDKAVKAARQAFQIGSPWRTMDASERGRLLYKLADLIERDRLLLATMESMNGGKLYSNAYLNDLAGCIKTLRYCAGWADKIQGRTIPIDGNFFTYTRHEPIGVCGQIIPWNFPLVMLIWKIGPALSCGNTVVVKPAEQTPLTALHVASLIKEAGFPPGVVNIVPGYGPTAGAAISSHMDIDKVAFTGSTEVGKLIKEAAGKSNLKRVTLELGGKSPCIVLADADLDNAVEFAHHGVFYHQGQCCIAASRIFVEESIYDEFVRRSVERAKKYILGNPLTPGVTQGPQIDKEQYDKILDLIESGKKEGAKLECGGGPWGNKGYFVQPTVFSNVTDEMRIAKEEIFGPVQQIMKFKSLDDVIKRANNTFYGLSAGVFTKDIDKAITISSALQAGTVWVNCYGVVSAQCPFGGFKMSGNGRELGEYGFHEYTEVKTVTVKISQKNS
PNC inhibitor: blocks assembly of the perinucleolar compartment; PC3M PTB-GFP, PNC prevalence imaging, 16 h; hits give low values; activity change (PNC), negative = inhibition, % at 10 µM; 140,000 compounds, 3.1% hits;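 active = readout at or below -70, meaning at least 70% loss of cells showing the perinucleolar compartment, a nuclear body marking cancer cells; inconclusive = readout between -30 and a set limit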;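 also: plate controls were DMSO wells for no effect and camptothecin positive control wells for full effect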
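Read-out is percentage of cells bearing a perinucleolar compartment, from automated 20x imaging of fixed, Hoechst-stained PC3M PTB-GFP cells. Cells were seeded 4 h, then exposed 16 h to compound (23 nl of library stock) in duplicate plates.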
Starred values were filed as active, the others as inactive; [ ] = dose if it differs, or a comment. Shown are actives, neighbours in structure and some others; about 11% of the full set was active somewhere. Unless noted, calls follow the shape of the dose curve; as a rule, active = well fitted inhibition curve with a large enough effect (not every such curve was filed as active); inconclusive = small, poorly fitted or top-dose-only effect, or another doubt; inactive = no such curve, though single readings can be large or run the other way. Unless noted, % is scaled to controls: 0 for no effect and ±100 for the full control effect.

What do the screens show for `CC1(C)OC(=O)N(Cc2ccco2)C1(C)O` (configuration not stated)?
HPGD block: -17%; ALDH1A1 block: 18µM*; PNC inhibitor: -6

Results for N#Cc1c2c(c[nH]c1=O)CCN2Cc1ccccc1 ?
HPGD block: inconclusive; ALDH1A1 block: 2%; PNC inhibitor: 7

Results for COc1cc(/C=C2\SC(=Nc3ccccc3)N(Cc3ccco3)C2=O)ccc1OC(C)C(=O)O (configuration not stated) ?
HPGD block: -27%; ALDH1A1 block: -4%; PNC inhibitor: inconclusive

Results for c1ccc2cc(NCNc3ccc4ccccc4c3)ccc2c1 ?
HPGD block: -16%; ALDH1A1 block: inconclusive

How did O=C(c1cc(-c2ccc(Cl)c(Cl)c2)on1)N1CCCCC1 do in these assays?
HPGD block: 2.8µM*; ALDH1A1 block: 8.9µM*; PNC inhibitor: 22

How did O=C(Cl)c1c(Cl)cccc1Cl do in these assays?
HPGD block: -7%; ALDH1A1 block: inconclusive

What do the screens show for `CCO[C@H]1OC(C(=O)N2CCCCCCC2)=C[C@@H](C)[C@@H]1CCCO`?
ALDH1A1 block: -3%

What do the screens show for `COc1ccc(/C=N/N2CCN(C3c4ccccc4-c4ccccc43)CC2)cc1O`?
HPGD block: -10%; ALDH1A1 block: -2%; PNC inhibitor: inconclusive

Results for CC1(C)CC(=O)C(C2C3=C(CC(C)(C)CC3=O)Oc3ccccc32)=C(O)C1 (configuration not stated) ?
HPGD block: -8%; ALDH1A1 block: 28µM*; PNC inhibitor: inconclusive

What do the screens show for `O=C(CCCOc1ccc(Cl)cc1Cl)N1CCN(c2ccccn2)CC1`?
HPGD block: inconclusive; ALDH1A1 block: -12%; PNC inhibitor: -7

What do the screens show for `CCOC(=O)n1c(=O)[nH]c2ccc(Br)cc21`?
ALDH1A1 block: 5%

How did Cc1ccc(C)c(C(=O)CN2C(=O)NC3(CCC(C)CC3)C2=O)c1 (configuration not stated) do in these assays?
HPGD block: -10%; ALDH1A1 block: 12%; PNC inhibitor: -6

Results for CCOC(=O)C(C(=O)OCC)C1CCS(=O)(=O)C1 (configuration not stated) ?
HPGD block: -9%; ALDH1A1 block: 6%; PNC inhibitor: -100*

What do the screens show for `CC(C)CCN(CCC(C)C)C(CO)(CO)CO`?
ALDH1A1 block: 28µM*

How did CCCCCCCC/C=C\CCCCCCCC(=O)OCC(CO)OC(=O)CCCCCCC/C=C\CCCCCCCC (configuration not stated) do in these assays?
HPGD block: -2%; ALDH1A1 block: 2%

How did O=C1CC(Nc2ccc(N3CCOCC3)cc2)C(=O)N1c1ccccc1 (configuration not stated) do in these assays?
HPGD block: -9%; ALDH1A1 block: inconclusive; PNC inhibitor: 11

Results for COCCNC(=O)C(=O)NNC(=O)CCc1ccccc1 ?
ALDH1A1 block: 3%

How did CCO[C@@H]1OC(C(=O)O)=C[C@H](c2ccc3c(c2)OCO3)[C@H]1CCCO do in these assays?
ALDH1A1 block: -2%

How did Cc1cc(C)nc(SCSc2nc(C)cc(C)n2)n1 do in these assays?
HPGD block: -21%; ALDH1A1 block: 8%; PNC inhibitor: 7

Results for Cc1c(Br)c([N+](=O)[O-])nn1CC(=O)NCC1CCCO1 (configuration not stated) ?
ALDH1A1 block: 13%

What do the screens show for `CCOC(=O)N1CCC(N2C(=O)c3ccccc3C2Nc2ccc(S(=O)(=O)N3CCCCC3)cc2)CC1` (configuration not stated)?
ALDH1A1 block: 25µM*

How did C=C[C@H](N)CCC(=O)O do in these assays?
HPGD block: -9%; ALDH1A1 block: -8%

What do the screens show for `COc1ccc(/C=C/C(=O)c2ccc(OC)cc2OC)c(OC)c1`?
ALDH1A1 block: 2%

Results for COc1ccc(-c2nc(CSCC(=O)NCCC3=CCCCC3)c(C)o2)cc1OC ?
HPGD block: -17%; ALDH1A1 block: -7%; PNC inhibitor: 25

Results for CCN(CC)c1ccc(N=Cc2ccc([N+](=O)[O-])o2)cc1 ?
HPGD block: -11%; ALDH1A1 block: inconclusive; PNC inhibitor: inconclusive

Results for CC1(C)OC(=O)C(=CNc2cccc(O)c2)C(=O)O1 ?
HPGD block: -13%; ALDH1A1 block: inconclusive; PNC inhibitor: -19

Results for COc1ccc(S(=O)(=O)NCCC(=O)NCc2ccccc2)cc1 ?
ALDH1A1 block: 25µM*; PNC inhibitor: 5

How did CCn1c(SCC(=O)NCC(=O)Nc2ccc(F)cc2)nnc1-c1cccs1 do in these assays?
HPGD block: -8%; ALDH1A1 block: 5%; PNC inhibitor: -86*

What do the screens show for `COc1ccccc1NC(=O)CSc1ccc2nnc(-c3cccnc3)n2n1`?
HPGD block: -11%; ALDH1A1 block: 17%; PNC inhibitor: -22

What do the screens show for `O=C(C1CCCN(S(=O)(=O)c2ccc(F)cc2)C1)N1CCCC1` (configuration not stated)?
HPGD block: 2%; ALDH1A1 block: 2%; PNC inhibitor: -12

How did CC1(C)CC(=O)c2sc(NC(=O)Cc3cccs3)nc2C1 do in these assays?
HPGD block: -24%; ALDH1A1 block: 0.79µM*; PNC inhibitor: 187

Results for CC1CN(C(=O)COC(=O)c2ccc(Cl)nc2)CC(C)O1 (configuration not stated) ?
ALDH1A1 block: -4%

How did CC(=O)/C(=N/Nc1ccccc1C)N1CCOCC1 do in these assays?
HPGD block: -27%; ALDH1A1 block: 18µM*; PNC inhibitor: -3

Results for Cc1cc(C(=O)N/N=C/C=C/c2ccccc2[N+](=O)[O-])c(C)o1 ?
ALDH1A1 block: 5.6µM*

What do the screens show for `O=C(COc1ccccc1CNCc1ccccc1)Nc1ccccc1`?
HPGD block: -1%; ALDH1A1 block: 6%; PNC inhibitor: 0

Results for Cc1ccc2c(c1)c1c3n2CCN(C(=O)C2CC2)C3CCC1 (configuration not stated) ?
HPGD block: -17%; ALDH1A1 block: inconclusive; PNC inhibitor: 5

What do the screens show for `CC(C)NC(=O)CN1C(=O)C(=O)c2ccccc21`?
HPGD block: -11%; ALDH1A1 block: -5%; PNC inhibitor: inconclusive

How did O=P(COCCCCCOCP(=O)(c1ccccc1)c1ccccc1)(c1ccccc1)c1ccccc1 do in these assays?
ALDH1A1 block: 0%

What do the screens show for `CCCN1C(=O)/C(=C/c2ccc(C)o2)NC1=S`?
ALDH1A1 block: 7.1µM*

Results for Clc1nc(Cl)nc(NCCC2=CCCCC2)n1 ?
ALDH1A1 block: -1%

How did COC(=O)c1cnc(SC)nc1C do in these assays?
HPGD block: -1%; ALDH1A1 block: 13%; PNC inhibitor: -24

Results for Cn1nnnc1SCC1=C(C(=O)O)N2C(=O)C(NC(=O)C3CC3c3ccccc3)C2SC1 (configuration not stated) ?
ALDH1A1 block: 10µM*

What do the screens show for `O=C1OC(c2ccccc2)=C/C1=C\N1CCOCC1`?
HPGD block: -6%; ALDH1A1 block: 11µM*; PNC inhibitor: inconclusive

Results for COc1ccc(CC(=O)Nc2ccc(C(=O)NC(C)(C)C)cc2)cc1OC ?
ALDH1A1 block: 0%
